# Screening data: PubChem, National Center for Advancing Translational Sciences (NCATS)
# KCNH2 3.1 block: inhibitors of human KCNH2 3.1 potassium channel isoform; 340,000 tested, 0.95% active; AID 720553; U2OS KCNH2 3.1, thallium flux FluxOr; stronger effect = lower value; activity change, % (tested at about 1.8 µM);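 active = maximum activity change below -70%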;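 also: thallium influx rate constant from kinetic fluorescence after stimulation buffer; % is scaled to controls: 0 for no effect and ±100 for the full control effect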
#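 Measured as rate of thallium-driven FluxOr signal in transduced U2OS cells carrying the 3.1 channel, read kinetically for 2 min upon stimulation; values are rate constants scaled to DMSO control wells.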
# PTAP TSG101 blk: blocks PTAP/TSG101 interaction to inhibit HIV-1 budding; Q99816; Fluorescence polarization, FITC-PTAP peptide / Tsg101 binding; Potency, µM (doses to about 115 µM), for inactives: at the highest dose activity change, negative = inhibition, actives largely listed as inhibitors; 340,000 tested, under 10 active; active = well fitted inhibition curve with a large enough effect in the main read-out, with a control signal flat, not every such curve was filed as active; also: potency is read from the fitted curve at half-maximal effect; % of control where 0% means no effect
#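 Tsg101 binding domain (10 uM final) was mixed with compound and a FITC-labeled PTAP peptide (50 nM final) in HEPES pH 7.5 buffer with NaCl, Tween 20, EDTA and TCEP; fluorescence polarization was read after 20 min at r.t.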
# hERG WT inh: blocks the wildtype human KCNH2 potassium channel. activity change, % at 1.84 µM. AID 720551. Q12809. 340,000 tested, 0.37% active. U2OS, BacMam KCNH2, thallium flux FluxOr; stronger effect = lower value;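 active = maximum activity change below -70%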; also: % is scaled to controls: 0 for no effect and ±100 for the full control effect
#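 U2OS cells were transduced with wild-type KCNH2 virus (2.03 x 10^8 / mL) for 4 h at room temperature, then cultured overnight at 37 C. Thallium flux was read with FluxOr dye. Rate constants were normalized to DMSO controls.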
# Tb PFK inh: inhibitors of T. brucei phosphofructokinase | T. brucei PFK, ADP-Glo luminescence | Potency, µM (titrated, usually from 57.5 µM), for inactives: at the top dose activity, negative = inhibition, usual class: inhibitors | O15648 | 330,000 tested, 0.17% active | AID 485367; active = well fitted inhibition curve with a large enough effect;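 also: potency is read from the fitted curve at half-maximal effect; 0% = uninhibited 1x PFK enzyme wells and -100% = no-enzyme wells; nearly all actives have a fitted effect of over 60% in size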
# Target sequence (O15648 whole entry, looked up): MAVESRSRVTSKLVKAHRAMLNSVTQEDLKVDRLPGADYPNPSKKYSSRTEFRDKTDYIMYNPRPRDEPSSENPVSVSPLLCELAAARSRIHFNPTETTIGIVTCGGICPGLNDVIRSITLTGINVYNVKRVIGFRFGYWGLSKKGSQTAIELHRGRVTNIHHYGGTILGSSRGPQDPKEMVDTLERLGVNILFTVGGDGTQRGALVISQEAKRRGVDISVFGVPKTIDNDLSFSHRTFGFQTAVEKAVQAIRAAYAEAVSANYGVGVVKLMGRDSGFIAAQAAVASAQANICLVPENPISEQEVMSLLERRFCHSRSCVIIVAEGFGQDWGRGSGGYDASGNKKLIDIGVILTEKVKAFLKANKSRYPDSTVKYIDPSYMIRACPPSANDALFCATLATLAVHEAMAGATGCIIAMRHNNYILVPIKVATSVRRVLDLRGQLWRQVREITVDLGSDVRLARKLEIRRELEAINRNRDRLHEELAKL
#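 1.25 nM PFK with 0.5 mM F6P and 0.1 mM ATP in 0.1 M TEA pH 8.0, 5 mM MgCl2, incubated 45 min at room temperature; ADP measured by ADP-Glo luminescence; compounds titrated up to 57 uM.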
# The depositor's hits bear a star; ? = inconclusive; . = no result given; [ ] = dose if it differs, or a comment. The list is not random: actives were taken first. Their share in the collection is about 1.2%.
SMILES,KCNH2 3.1 block,PTAP TSG101 blk,hERG WT inh,Tb PFK inh
CCOc1ccc(C(=O)Nc2ccc(S(=O)(=O)N3C[C@@H]4C[C@@H](C3)c3cccc(=O)n3C4)cc2)cc1,-15.7,-1.0%,2.0,-3.5%
COc1ccc(CN2CCc3c([nH]c4ccccc34)C2)c(OC)c1C,-79.4*,-2.4%,15.0,0.6%
Cc1cc(NC(=O)c2ccc(-c3ccccc3F)o2)no1,-197.6*,-9.4%,-14.5,4.8%
COc1ccc(CN2CCN(Cc3c[nH]c4ccccc34)CC2)cc1,-39.2,-2.0%,32.1,-0.3%
COc1cccc(/C=C/C(=O)OCC(=O)NC2CCCCCC2)c1,-2.8,.,-4.3,.
Cc1ccc(CNC(=O)CN(c2ccc(C)cc2)S(=O)(=O)c2c(C)n[nH]c2C)cc1,-17.0,-4.1%,-2.0,-23.9%
COC(=O)c1ccc(/C=C/C(=O)OCC(=O)Nc2sccc2C(N)=O)cc1,0.9,-0.8%,0.1,5.0%
Cc1ccccc1CS(=O)(=O)Cc1ccc(C(=O)NCCc2ccccc2)o1,-71.1*,-0.3%,5.9,-0.5%
CCN(CC)c1ccc(S(=O)(=O)N2CCOCC2)cc1NC(=O)c1cc(=O)c2ccccc2o1,-74.5*,0.7%,0.2,1.2%
CSc1ccc2c(c1)C(N1CCN(C)CC1)Cc1ccc(F)cc1S2 (stereo not drawn),-94.1*,-2.5%,?,.
OC(COc1ccccc1)CN1CCCCC1 (stereo not drawn),.,-5.1%,14.0,.
C=CCN(c1ccc(C(=O)Nc2ccc3c(c2)OCO3)cc1)S(C)(=O)=O,-14.3,4.4%,2.7,-1.7%
O=S(=O)(c1ccc(Cl)nc1)N1CCc2ccccc21,-22.1,0.0%,-110.7*,4.2%
O=C(CSc1ccc(Cl)cc1)Nc1ccccc1N1CCN(C(=O)c2ccc(Cl)cc2)CC1,-41.2,0.4%,3.2,-0.4%
CCCC[C@]12Cc3ccccc3[C@H](O1)C1=C(O2)C(=O)c2ccccc2C1=O,.,.,.,3.5%[11.5 µM]
COc1cc(SC)ccc1C(=O)Nc1ccc(C)cc1C,-82.2*,0.3%,-4.4,-7.0%
COc1ccc(NC(=O)Nc2ccc(CC(=O)O)cc2)cc1,-38.8,-1.8%,-8.4,-17.2%
CCOc1ccc(/C=N/NC(=O)c2nnn(-c3nonc3N)c2CN(C)C2CCCCC2)cc1,-25.7,-6.7%,-101.8*,-3.0%
CCOC(=O)c1ccc(NC(=O)Nc2ccc3c(c2)OCCO3)cc1,24.7,-4.2%,-75.6*,-2.1%
CC(C)CC1NC(=O)c2cc(Cl)ccc2-n2c1nc1ccc(F)cc1c2=O (stereo not drawn),.,.,.,-0.4%
COc1ccc(CNCC(O)(c2ccccc2)c2ccccc2)cc1,-4.8,-1.2%,19.5,-4.1%
O=C(NCc1ccco1)c1cnn2c1NC(c1ccc(Br)cc1)CC2C(F)(F)F (stereo not drawn),-0.2,0.8%,-71.2*,-6.1%
COc1ccc2ccccc2c1/C=N/Nc1cccc(C(=O)O)c1,5.5,1.5%,-10.9,1.5%
CN(CC1CCCN(CCc2ccc(Cl)cc2)C1)C(=O)C(=O)c1ccco1 (stereo not drawn),-88.7*,-4.2%,-22.5,-3.8%
COc1ccc(CC(=O)N/N=C(/C)CC(=O)N(C)c2ccccc2)cc1,-91.7*,-3.0%,3.7,3.3%
SMILES,KCNH2 3.1 block,PTAP TSG101 blk,hERG WT inh,Tb PFK inh
O=C(O)CCCC(=O)NNC(=O)c1cccc(Br)c1,-97.5*,-0.9%,6.4,3.7%
O=C1NN=C2CCCCCCCCCCC12 (stereo not drawn),-13.3,.,1.6,.
COc1cccc(CNC(=O)C(c2ccc(Cl)cc2)C(C)C)c1 (stereo not drawn),-4.1,0.0%,-18.8,?
CCn1c(/C=C/Nc2ccccc2)[n+](CC)c2cc(Cl)c(Cl)cc21,-97.9*,-5.8%,-131.9*,-0.9%
C/C=C/C(=O)Nc1cccc(C2=NOC3(C2)C[C@@H](C(N)=O)N(C(=O)c2cc([N+](=O)[O-])cc([N+](=O)[O-])c2C)C3)c1 (stereo partly drawn),-84.3*,-15.6%,2.6,-5.5%
COc1ccc(CC(=O)N/N=C\c2cc(Br)c(O)c(Br)c2)cc1,-4.0,-5.8%,5.5,-26.2%
COc1ccc(Nc2nc(N)nc(CN3CCC(Cc4ccccc4)CC3)n2)cc1,-116.0*,-2.2%,-40.6,-0.4%
CCCCN1C(=O)c2ccc(C(=O)Nc3ccc(C)c(S(=O)(=O)N(C)C)c3)cc2C1=O,-73.6*,-0.8%,6.5,0.0%
O=C(Nc1ccc(OC(F)F)cc1)Nc1cccc(C(F)(F)F)c1,-14.3,-2.2%,-5.7,2.5%
COc1cc(OC)cc(C(=O)NCC(=O)N2CC=C(c3ccccc3)CC2)c1,0.3,-4.0%,3.8,2.0%
Cc1cc(C)n(-c2ccc([N+](=O)[O-])cc2)n1,-106.8*,0.5%,5.4,-0.3%
COc1ccc(CCn2c(=N)c(C(=O)NC3CCCCC3)cc3c(=O)n4ccccc4nc32)cc1,-86.7*,-0.3%,?,0.0%
CSC1=NSC2=NC(=O)/C(=C\c3coc4ccccc4c3=O)C(=N)N12,13.7,35.5µM*,-3.8,0.1%
O=C(NCC1CCCO1)c1cncc(Br)c1 (stereo not drawn),-145.3*,-5.1%,-15.7,-5.1%
O=C1CCCC2=C1C1O[C@](CCCCN3C(=O)c4ccccc4C3=O)(Cc3ccccc31)O2,.,.,.,-4.1%[11.5 µM]
COc1cccc(-c2nc(CS(=O)(=O)CC(=O)Nc3c(C)cccc3C)c(C)o2)c1,-104.0*,0.7%,2.7,0.0%
COc1ccc(/C=C/CN2CCCC(C(=O)c3ccc(OC)c(F)c3)C2)cc1 (stereo not drawn),-90.4*,-4.3%,-12.0,0.2%
CC(C)(O)C#Cc1ccc(C(=O)NC2CCCCC2)s1,-80.8*,0.2%,1.1,0.5%
COC(=O)C(NC(=O)c1ccccc1C)(Nc1ncc(S(=O)(=O)c2ccc([N+](=O)[O-])cc2)s1)C(F)(F)F (stereo not drawn),-1.3,-9.7%,-1.1,-2.1%
O=C(COC(=O)CNC(=O)c1ccccc1)NC12CC3CC(CC(C3)C1)C2,-5.2,.,-80.9*,.
CC(NC(=O)CCNS(=O)(=O)c1ccccc1)c1ccccc1 (stereo not drawn),4.3,-1.3%,-156.2*,0.4%
COc1ccc(OCC(=O)Nc2c(C(=O)N3CCN(C)CC3)oc3ccccc23)cc1,1.3,-0.6%,0.5,-1.4%
OC(COc1ccccc1Cl)CN1CCN(CC(O)COc2ccccc2Cl)CC1 (stereo not drawn),-82.3*,0.0%,?,1.0%
Cc1ccccc1CC(=O)NC1CCN(Cc2ccccc2)CC1,12.3,-0.7%,2.4,1.3%
COc1ccc(-n2nnc3c(=O)n(CC(=O)Nc4cc(C)on4)cnc32)cc1OC,10.2,-5.1%,-4.9,-14.4%
CS(=O)(=O)c1cccc(-c2nnc(NC(=O)C3=COCCO3)o2)c1,11.5,-0.9%,1.8,0.0%
